Test results from PubChem BioAssay AID651821 (The Scripps Research Institute Molecular Screening Center, 2012).
Out of some 370,000 compounds screened, about 4,700 (1.3%) were called active. The list comes from a sample in which actives are over-represented; it also holds similar structures and randomly drawn compounds. A number with no mark means an inactive call.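 The calls were made as follows: active = inhibition above the plate cutoff, the mean of all test compounds on that plate plus 3 SD (cut at about 35% in these data); inactive = the rest.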

Assay: binders of r(CAG) RNA repeats, primary screen, biochemical, fluorescence (AID 651821);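 also: 0% = DMSO alone and 100% = 100 µM mitoxantrone as full dye displacement; higher means more dye released from RNA so lower well fluorescence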
Settings: r(CAG) RNA repeat, TO-PRO-1 dye displacement fluorescence; at 3 µM; hits give high values

Point of comparison: `CCOC(=O)C1C(C)C(C(C)(C)C)N(S(=O)(=O)c2ccc(C)cc2)C1c1ccccc1` (stereo not given), inhibition 1.44%. Against it:
- Cn1c2c(c(=O)n(C)c1=O)CN(Cc1ccco1)CN2 — lower, -0.1%
- COc1ccc(-n2c(SCC(=O)Nc3ccc4c(c3)OCCO4)nnc2-c2ccc(Cl)cc2)cc1 — higher, 6.74%
- COc1ccccc1C1CC(=O)n2c(nc(-c3ccccc3)c2-c2ccccc2)S1 (stereo not given) — higher, 9.44%
- COc1ccc(C2C(C#N)=C(N)Oc3n[nH]c(C)c32)cc1CN1CCN(c2ccc(F)cc2)CC1 (stereo not given) — lower, 0.94%
- CCCCCCCCN1C(=O)[C@@H](CC(=O)NCc2ccccc2)C[C@@]2(C(=O)OC)C1=C[C@H](C(C)(C)C)O[C@@H]2C — lower, 1.31%
- O=C(CN(c1cc(C(F)(F)F)ccc1Cl)S(=O)(=O)c1ccccc1)NCc1cccnc1 — lower, -7.03%
- CN(c1ccccc1)S(=O)(=O)c1ccc(C(=O)NCc2cccnc2)cc1 — higher, 2.25%
- Cc1cc(N2CCN(C(=O)OC(C)(C)C)C[C@H]2C)ccc1N1CCN(Cc2ccccc2)[C@H](C)C1 — lower, 0.53%
- Cc1ccc(S(=O)(=O)N2C[C@H]3C(=O)C[C@@H](c4cccc5ccccc45)N(S(=O)(=O)c4ccc(C)cc4)[C@H]3C[C@H]2c2ccc(Cl)cc2)cc1 — higher, 13.6%
- COc1cccc(/C=C2\CC3(OC(C)=O)CCCN2C3)c1 (stereo not given) — lower, 0.45%
- C#CCN([C@@H](C)C(=O)OCC)S(=O)(=O)c1ccc(Br)cc1F — higher, 2.12%
- O=c1oc2ccccc2c(NC2CCCCC2)c1NS(=O)(=O)c1ccc(Cl)cc1 — higher, 5.21%
- O=c1ccc2cc(S(=O)(=O)Nc3ccccc3F)ccc2o1 — lower, -1.01%
- COc1ccc(-n2c(SCC(=O)Nc3ccccc3-c3ccccc3)nnc2-c2cccnc2)cc1 — lower, 0.96%
- Cc1c(C(C)c2ccccc2O)[nH]c2ccccc12 (stereo not given) — higher, 4.84%
- O=C(CSc1nnc(-c2ccccc2)n1Cc1ccco1)Nc1ccccc1-c1ccccc1 — higher, 5.56%
- Clc1ccc(-n2c(SC/C=C/c3ccccc3)nnc2-c2ccco2)cc1 — higher, 2.56%
- COC(=O)C1CN(CC(C)C)CCS(=O)(=O)N1Cc1ccc(C)cc1 (stereo not given) — higher, 2.99%
- CC(C)(C)c1ccc(CSc2nnc(-c3cccs3)o2)cc1 — lower, -0.86%
- CC(C)N1CCCCC(NC(=O)c2ccc3ccccc3c2)C1=O (stereo not given) — higher, 2.21%
- Nc1ccn([C@@H]2O[C@H](C(=O)N[C@H]3CCCCNC3=O)[C@@H](O)[C@H]2O)c(=O)n1 — lower, -0.39%
- Cc1nc(C)c(-c2nnc(-c3cccc(S(=O)(=O)N(C)C)c3)o2)cc1C(=O)NN — higher, 10.6%
- COc1cccc(-c2nn(-c3ccccc3)cc2/C=C(\C#N)C(=O)NCCCn2ccnc2)c1 — higher, 4.33%
- O=C(CN1CCC(NC(=O)NCc2ccccc2)CC1)Nc1ccc2c(c1)OCCO2 — lower, 0.82%
- CCc1ccc(C2=CC(=O)CC(C)(C)C2=O)cc1 — higher, 3.63%
- COc1ccc(Cl)cc1NC(=O)COC(=O)C(CC(C)C)N1C(=O)C2CC=CCC2C1=O (stereo not given) — lower, -0.39%
- OC(c1ccccc1)(c1ccccc1)C1CCN(CCCOc2ccc(-c3ccsc3)cc2)CC1 — higher, 9.5%
- Cc1ccnc(NS(=O)(=O)c2ccc(NC(=O)c3oc4ccccc4c3C)cc2)n1 — higher, 33.1%
- Cc1ccnc(NS(=O)(=O)c2ccc(NC(=O)c3oc4ccc(F)cc4c3C)cc2)n1 — higher, 33.3%
- O=C(Nc1ccc(S(=O)(=O)Nc2ncccn2)cc1)c1cncc(Br)c1 — lower, -0.76%
- Cc1cc(C)c2oc(C(=O)Nc3ccc(S(=O)(=O)Nc4nccc(C)n4)cc3)cc(=O)c2c1 — higher, 1.83%
- CN1C(=O)C(Br)(Br)CC1c1cccnc1 (stereo not given) — lower, 1.36%
- O=C(CSc1nc2ccccc2s1)N=Nc1c(O)[nH]c2ccccc12 — higher, 10.6%
- O=C(CCN1CCCCC1)N=Nc1c(O)[nH]c2ccccc12 — higher, 4.74%
- Cc1ccccc1Nc1nc(N)nc(COC(=O)CCC(=O)c2ccc(F)cc2)n1 — lower, 0.17%
- CCc1ccccc1NC(=O)CSc1nnc(-c2cccs2)o1 — lower, -0.17%
- CC(C)[C@@H](C)/C=C/[C@@H](C)[C@H]1CC[C@@H]2[C@]1(C)CCC1[C@]23C=C[C@]2(C[C@@H](O)CC[C@]12C)N(c1ccc([N+](=O)[O-])cn1)O3 (stereo not given in full) — higher, 27.1%
- COC(=O)c1cnn2c(C(F)(F)F)cc(-c3ccco3)nc12 — higher, 10.2%
- Cc1ccsc1-c1cc(C(=O)O)c2c(ccc3ccccc32)n1 — higher, 9.82%
- COC(=O)N1Cc2ccnnc2CC1c1ccccc1Br (stereo not given) — higher, 3.21%
- CN1CCN(S(=O)(=O)c2cccc(C(=O)Nc3cccc(S(N)(=O)=O)c3)c2)CC1 — higher, 1.84%
- CCC(CC)C(=O)Nc1ccc(S(=O)(=O)Nc2nccs2)cc1 — higher, 3.15%
- Cc1ccc(OCCCC(=O)Nc2ccc(S(=O)(=O)Nc3cc(C)nc(C)n3)cc2)cc1 — higher, 24.9%
- Cc1ccnc(NS(=O)(=O)c2ccc(NC(=O)c3ccc(S(=O)(=O)N4CCOCC4)cc3)cc2)n1 — higher, 12.3%
- COc1ccccc1OC(C)C(=O)Nc1ccc(S(=O)(=O)Nc2nccs2)cc1 (stereo not given) — higher, 19.7%
- O=C(Nc1ccc(S(=O)(=O)N2CCOCC2)cc1)c1ccc2ncsc2c1 — higher, 5.29%
- CN1CCN(S(=O)(=O)c2cccc(C(=O)N3CCc4ccccc43)c2)CC1 — lower, 0.16%
- O=C(CCS(=O)(=O)c1ccccc1Cl)Nc1ccc(S(=O)(=O)Nc2ncccn2)cc1 — higher, 2.17%
- N#Cc1cccc(C(=O)NCC2CCN(C(=O)C(=O)c3cc4ccccc4o3)CC2)c1 — higher, 2.89%
- Nc1[nH]c(C(=O)c2ccccc2)c(-c2ccc(Cl)cc2Cl)c1C(=O)c1ccccc1 — higher, 5.66%
- C[C@@H]1CN([C@H](C)CO)C(=O)CCCn2cc(nn2)CO[C@H]1CN(C)C(=O)Nc1ccc(N2CCCCC2)cc1 — higher, 9.11%
- Cc1ccc2nc(SCC(=O)N3CC(C)OC(C)C3)nc(=O)n2c1 (stereo not given) — lower, -10.3%
- O=C(C1CCCN1S(=O)(=O)c1ccccc1)N1CCc2ccccc2C1 (stereo not given) — lower, 0.6%
- O=C(OCC(=O)N1CCCCC1)c1ccc(OC(F)(F)F)cc1 — lower, -1.21%
- O=C(Nc1ccccc1)N1CCN(Cc2nc3ccccc3c(=O)[nH]2)CC1 — lower, -0.05%
- CCN(CC)C(=O)CC[C@@H]1CC[C@]2(CCCN(S(=O)(=O)C3CCCCC3)C2)O1 — lower, -0.19%
- O=C(CSc1nc2c(c(=O)[nH]1)CCCC2)N1CCCCC1 — higher, 3.54%
- O=C(Nc1ccc(S(=O)(=O)Nc2nccs2)cc1)c1cc(=O)[nH]c2ccccc12 — higher, 25.9%
- Cc1cc(C(=O)OCC(=O)Nc2nccs2)c2ccccc2n1 — higher, 6.91%
- CCN(CC(=O)Nc1ccccc1C(F)(F)F)C(=O)C1CCN(C(=O)Nc2ccccc2)CC1 — lower, -1.69%
- COC(=O)[C@]12C[C@H](CC(=O)NCCCCc3ccccc3)C(=O)N(Cc3ccc4c(c3)OCO4)C1=C[C@H](C(C)(C)C)O[C@@H]2C — higher, 9.49%
- CSc1nc(-c2ccccc2)nc(C(Cl)Cl)n1 — lower, -0.59%
- COc1cc(C(=O)NCC(c2ccco2)N2CCCC2)ccc1OCc1ccccc1 (stereo not given) — higher, 3.03%
- COc1ccccc1CCNC(=O)C1CCN(C(=O)/C=C/c2ccccc2)CC1 — lower, -7.33%
- COc1cc(/C=C/C(=O)OCC(=O)NC(=O)NCc2ccccc2)ccc1OCC#N — lower, -3.56%
- COCc1cc(C(C)=O)ccc1OC — higher, 3.9%

In the case of `COc1ccccc1C1C(C#N)=C(N)Oc2c1c(-c1ccccc1)nn2-c1ccccc1` (stereo not given), the inhibition is reported as 54.6% (active).
In the case of `O=C(c1cccnc1)N(c1cc2sc(=O)oc2c2ccccc12)S(=O)(=O)c1ccccc1`, the inhibition is reported as 80.7% (active).
For `Cc1ccc(S(=O)(=O)N2[C@@H](c3cccc4ccccc34)C(C(=O)O)=C[C@H]2C(C)(C)C)cc1`, the inhibition was 50.6% (active).
For `O=c1oc(-c2ccccc2NS(=O)(=O)c2ccc(Cl)cc2)nc2ccccc12`, the inhibition was 39.1% (active).
With `Clc1ccccc1CSc1nnc(-c2ccco2)c(-c2ccco2)n1` the inhibition was 54.8% (active).
With `CN(C)S(=O)(=O)c1cccc(-c2nn(-c3ccccc3)cc2/C=C2\SC(=S)N(CC(=O)O)C2=O)c1` the inhibition was 63.9% (active).
For `Cc1ccc(-c2nn(-c3ccccc3)cc2/C=C2\SC(=S)N(CCCCCC(=O)O)C2=O)o1`, the inhibition was 48.8% (active).
For `Cc1noc(NS(=O)(=O)c2ccc(NC(=O)c3oc4ccc(F)cc4c3C)cc2)c1C`, the inhibition was 75.7% (active).
With `Cc1cc(C)c2nc(-c3cccnc3)cc(C(=O)Nc3ccc(S(=O)(=O)Nc4onc(C)c4C)cc3)c2c1` the inhibition was 80.4% (active).
For `Cc1c(-c2ccccc2)n[nH]c1C(=O)N=Nc1c(O)[nH]c2ccccc12`, the inhibition was 36.8% (active).
In the case of `Cc1cc(C)c2nc(-c3ccco3)cc(C(=O)O)c2c1`, the inhibition is reported as 67.3% (active).
For `O=C(CCc1ccccc1Cl)Nc1ccc(S(=O)(=O)Nc2nccs2)cc1`, the inhibition was 44% (active).
With `Cc1ccc(OCCC(=O)Nc2ccc(S(=O)(=O)Nc3nccs3)cc2)cc1` the inhibition was 36.9% (active).
With `O=C(Nc1ccc(S(=O)(=O)Nc2nccs2)cc1)c1cccc(S(=O)(=O)N2CCOCC2)c1` the inhibition was 34.7% (active).
For `CN1CCN(S(=O)(=O)c2cccc(C(=O)Nc3sccc3C#N)c2)CC1`, the inhibition was 44.6% (active).
For `O=C(Nc1ccc(S(=O)(=O)Nc2nccs2)cc1)c1cc(-c2ccncc2)nc2ccccc12`, the inhibition was 47.9% (active).
With `COc1ccc(C(=O)/C=C/c2ccc(-c3ccccc3)cc2)cc1CSCC(=O)O` the inhibition was 63.2% (active).
With `COC(=O)c1ccc(COc2ccc(/C=C/C(=O)c3ccc(OC)c(CSCC(=O)O)c3)cc2OC)cc1` the inhibition was 43.7% (active).
